# Measurements reported in the supplement of paper PMC8728848.
# About 410 targets per protein were measured; listed, in parts, are those with the strongest signals and a random draw of the rest.
# B1: UDA (Urtica dioica), P11218 (protein)
# chain: MMMRFLSAVVIMSSAMAVGLVSAQRCGSQGGGGTCPALWCCSIWGWCGDSEPYCGRTCENKCWSGERSDHRCGAAVGNPPCGQDRCCSVHGWCGGGNDYCSGSKCQYRCSSSVRGPRVALSGNSTANSIGNVVVTEPLFDQMFSHRKDCPSQGFYSYHSFLVAAESFPAFGTIGDVATRKREVAAFLAHISQATSGERSDVENPHAWGLCHINTTTVTENDFCTSSDWPCAAGKKYSPRGPIQLTHNFNYGLAGQAIGEDLIQNPDLVEKDPIISFKTALWFWMSQHDNKPSCHDIVLNANSAANRIPNKGVIGNIISRAFGHDDFAVRSSSIGFYKRYCDMLGVSYGHDLKYWFDNTPSSEFQRIQMRVAA
# Columns and labels:
# Assay in all cases: glycan array binding signal (z-score within array); higher = stronger binding
# Details in all cases: glycan notation: IUPAC condensed, linker removed
# [1] = biological target: GlcNAc(b1-2)[GlcNAc(b1-6)]Man(a1-6)[GlcNAc(b1-2)Man(a1-3)]Man(b1-4)GlcNAc(b1-4)[Fuc(a1-6)]GlcNAc
# Method in brief: (§1)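 The binding signal is a Z-score computed within each array and averaged over linkers. Arrays of the same protein sequence at different concentrations or buffers were also averaged together. Data originate from 3228 arrays in the Consortium for Functional Glycomics database, kept only where the protein sequence was available.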
# [2] = biological target: GlcNAc(b1-3)Gal(b1-3)GalNAc
# Method in brief: as §1
# [3] = biological target: GlcNAc(b1-3)Gal(b1-4)GlcNAc(b1-3)Gal(b1-4)GlcNAc(b1-2)Man(a1-3)[GlcNAc(b1-3)Gal(b1-4)GlcNAc(b1-3)Gal(b1-4)GlcNAc(b1-2)Man(a1-6)]Man(b1-4)GlcNAc(b1-4)[Fuc(a1-6)]GlcNAc
# Method in brief: as §1
# [4] = biological target: GlcNAc(b1-3)Gal(b1-4)GlcNAc(b1-3)GalNAc
# Method in brief: as §1
# GlcNAc(b1-3)Man = biological target: GlcNAc(b1-3)Man
# Method in brief: as §1
# [5] = biological target: GlcNAc(b1-4)GlcNAc(b1-4)GlcNAc
# Method in brief: as §1
# [6] = biological target: GlcNAc(b1-4)GlcNAc(b1-4)GlcNAc(b1-4)GlcNAc(b1-4)GlcNAc
# Method in brief: as §1
# [7] = biological target: GlcNAc(b1-6)Gal(b1-4)GlcNAc
# Method in brief: as §1
# Kdn(a2-3)Gal(b1-4)Glc = biological target: Kdn(a2-3)Gal(b1-4)Glc
# Method in brief: as §1
# [8] = biological target: Man(a1-2)Man(a1-3)[Man(a1-2)Man(a1-6)]Man(a1-6)[Man(a1-2)Man(a1-2)Man(a1-3)]Man(b1-4)GlcNAc(b1-4)GlcNAc
# Method in brief: as §1
# [9] = biological target: Man(a1-2)Man(a1-3)[Man(a1-2)Man(a1-6)]Man(a1-6)[Man(a1-3)[Man(a1-6)]Man(a1-6)]Man(b1-4)GlcNAc(b1-4)GlcNAc
# Method in brief: as §1
# [10] = biological target: Man(a1-2)Man(a1-3)[Man(a1-6)]Man(a1-6)[Man(a1-2)Man(a1-3)]Man(b1-4)GlcNAc(b1-4)GlcNAc
# Method in brief: as §1
# [11] = biological target: Man(a1-2)Man(a1-6)[Man(a1-3)]Man(a1-6)[Man(a1-2)Man(a1-2)Man(a1-3)]Man(b1-4)GlcNAc(b1-4)GlcNAc
# Method in brief: as §1
# [12] = biological target: Man(a1-3)[Man(a1-6)]Man(a1-6)[Man(a1-2)Man(a1-3)]Man(b1-4)GlcNAc(b1-4)GlcNAc
# Method in brief: as §1
# [13] = biological target: Man(a1-3)[Man(a1-6)]Man(a1-6)[Man(a1-3)]Man(b1-4)GlcNAc(b1-4)GlcNAc
# Method in brief: as §1
# [14] = biological target: Man(a1-3)[Man(a1-6)]Man(b1-4)GlcNAc(b1-4)GlcNAc
# Method in brief: as §1
# [15] = biological target: Neu5Ac(a2-3)Gal(b1-3)GlcNAc
# Method in brief: as §1
# [16] = biological target: Neu5Ac(a2-3)Gal(b1-3)GlcNAc(b1-4)Gal(b1-4)Glc
# Method in brief: as §1
# [17] = biological target: Neu5Ac(a2-3)Gal(b1-3)[GlcNAc(b1-6)]GalNAc
# Method in brief: as §1
# [18] = biological target: Neu5Ac(a2-3)Gal(b1-3)[Neu5Ac(a2-3)Gal(b1-4)]GlcNAc
# Method in brief: as §1
# [19] = biological target: Neu5Ac(a2-3)Gal(b1-3)[Neu5Ac(a2-6)]GlcNAc(b1-3)[Fuc(a1-3)[Gal(b1-4)]GlcNAc(b1-6)]Gal(b1-4)Glc
# Method in brief: as §1
# [20] = biological target: Neu5Ac(a2-3)Gal(b1-4)GlcNAc(b1-2)Man(a1-3)[GlcNAc(b1-4)][Neu5Ac(a2-3)Gal(b1-4)GlcNAc(b1-2)Man(a1-6)]Man(b1-4)GlcNAc(b1-4)GlcNAc
# Method in brief: as §1
# [21] = biological target: Neu5Ac(a2-3)Gal(b1-4)GlcNAc(b1-2)Man(a1-3)[Neu5Ac(a2-3)Gal(b1-4)GlcNAc(b1-2)Man(a1-6)]Man(b1-4)GlcNAc(b1-4)[Fuc(a1-6)]GlcNAc
# Method in brief: as §1
# [22] = biological target: Neu5Ac(a2-3)Gal(b1-4)GlcNAc(b1-3)Gal(b1-4)GlcNAc(b1-3)Gal(b1-4)GlcNAc(b1-2)Man(a1-3)[Neu5Ac(a2-3)Gal(b1-4)GlcNAc(b1-3)Gal(b1-4)GlcNAc(b1-3)Gal(b1-4)GlcNAc(b1-2)Man(a1-6)]GalNAc
# Method in brief: as §1
# [23] = biological target: Neu5Ac(a2-3)Gal(b1-4)GlcNAc(b1-3)Gal(b1-4)GlcNAc(b1-3)[Neu5Ac(a2-3)Gal(b1-4)GlcNAc(b1-3)Gal(b1-4)GlcNAc(b1-6)]GalNAc
# Method in brief: as §1
# [24] = biological target: Neu5Ac(a2-3)Gal(b1-4)[Fuc(a1-3)]GlcNAc
# Method in brief: as §1
# [25] = biological target: Neu5Ac(a2-3)Gal(b1-4)[Fuc(a1-3)]GlcNAc(b1-3)Gal(b1-4)GlcNAc
# Method in brief: as §1
# [26] = biological target: Neu5Ac(a2-3)[GalNAc(b1-4)]Gal(b1-4)Glc
# Method in brief: as §1
# [27] = biological target: Neu5Ac(a2-6)Gal(b1-4)GlcNAc(b1-2)Man(a1-3)Man(b1-4)GlcNAc(b1-4)GlcNAc
# Method in brief: as §1
# [28] = biological target: Neu5Ac(a2-6)Gal(b1-4)GlcNAc(b1-2)Man(a1-3)[GlcNAc(b1-4)][Neu5Ac(a2-6)Gal(b1-4)GlcNAc(b1-2)Man(a1-6)]Man(b1-4)GlcNAc(b1-4)GlcNAc
# Method in brief: as §1
# [29] = biological target: Neu5Ac(a2-6)Gal(b1-4)GlcNAc(b1-2)Man(a1-3)[Man(a1-6)]Man(b1-4)GlcNAc(b1-4)GlcNAc
# Method in brief: as §1
# [30] = biological target: Neu5Gc(a2-8)Neu5Gc(a2-3)Gal(b1-4)GlcNAc
# Method in brief: as §1
binder,measurement,setting,value
B1,glycan array binding signal (z-score),[1],-0.162
same,glycan array binding signal (z-score),[2],-0.181
same,glycan array binding signal (z-score),[3],0.026
same,glycan array binding signal (z-score),[4],-0.182
same,glycan array binding signal (z-score),GlcNAc(b1-3)Man,-0.17
same,glycan array binding signal (z-score),[5],2.6
same,glycan array binding signal (z-score),[6],2.39
same,glycan array binding signal (z-score),[7],-0.173
same,glycan array binding signal (z-score),Kdn(a2-3)Gal(b1-4)Glc,-0.168
same,glycan array binding signal (z-score),[8],4.32
same,glycan array binding signal (z-score),[9],4.79
same,glycan array binding signal (z-score),[10],4.54
same,glycan array binding signal (z-score),[11],8.27
same,glycan array binding signal (z-score),[12],10.8
same,glycan array binding signal (z-score),[13],5.89
same,glycan array binding signal (z-score),[14],6.43
same,glycan array binding signal (z-score),[15],-0.164
same,glycan array binding signal (z-score),[16],-0.174
same,glycan array binding signal (z-score),[17],-0.176
same,glycan array binding signal (z-score),[18],-0.25
same,glycan array binding signal (z-score),[19],-0.177
same,glycan array binding signal (z-score),[20],-0.174
same,glycan array binding signal (z-score),[21],-0.169
same,glycan array binding signal (z-score),[22],-0.024
same,glycan array binding signal (z-score),[23],-0.161
same,glycan array binding signal (z-score),[24],-0.19
same,glycan array binding signal (z-score),[25],-0.171
same,glycan array binding signal (z-score),[26],-0.189
same,glycan array binding signal (z-score),[27],1.69
same,glycan array binding signal (z-score),[28],-0.179
same,glycan array binding signal (z-score),[29],4.09
same,glycan array binding signal (z-score),[30],-0.107
